Records with an inconclusive call do not appear. Activity calls are given as the source filed them. The call rests on the fitted dose curve; in most records, active means well fitted curve in the direction sought with a large enough effect in the repeat runs; inconclusive means weak or mixed curves; inactive means no such curve, though single readings can be large; an effect the other way counts as inactive or inconclusive.
Assays:
[1] = qHTS RealTime-Glo MT Cell Viability Assay in HepG2 cells - 40 hour (AID 1224870); further: nearly all actives have a fitted effect of over 50% in size
Outline: (§1)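 HepG2 cells mixed with RealTime-Glo MT reagents (NanoLuc plus cell-permeant prosubstrate) were seeded at 600 cells/well, incubated 5 h at 37 C/5% CO2, then pinned with compounds in DMSO; nonlytic luminescence tracked viability during 40 h treatment.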

[2] = A CellTox Green Cytotoxicity Assay to monitor cytotoxicity in HEK293 cells - 40 hour (AID 1224871); further: nearly all actives have a fitted effect of over 45% in size
Outline: (§2)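 Fluorescence intensity, read at 0, 8, 16, 24, 32 and 40 h of compound treatment, reflected dye binding to DNA of dead HEK293 cells; compounds (23 nL, DMSO) were added 5 h after plating cells with reagent.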

[3] = qHTS RealTime-Glo MT Cell Viability Assay in HEK293 cells - 16 hour (AID 1224872); further: top concentration of the series differs between compounds; nearly all actives have a fitted effect of over 50% in size
Outline: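 Nonlytic real-time viability readout: viable cells convert prosubstrate to NanoLuc substrate, giving luminescence proportional to live cell number. HEK293, 600 cells/well, compound added after 5 h, continuous culture at 37 C.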

[4] = qHTS RealTime-Glo MT Cell Viability Assay in HepG2 cells - 8 hour (AID 1224873); further: nearly all actives have a fitted effect of over 55% in size
Outline: as §1

[5] = qHTS RealTime-Glo MT Cell Viability Assay in HEK293 cells - 40 hour (AID 1224874); conditions: RealTime-Glo luminescence; max response: hits give low values; further: nearly all actives have a fitted effect of over 50% in size
Outline: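 Viable HEK293 cells reduce a cell-permeant prosubstrate; the product diffuses out and is consumed by NanoLuc in the medium to give light. Compounds went in after a 5 h incubation and plates were read over the treatment course.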

[6] = A CellTox Green Cytotoxicity Assay to monitor cytotoxicity in HEK293 cells - 24 hour (AID 1224875); further: series mostly up to about 77 µM; nearly all actives have a fitted effect of over 45% in size
Outline: as §2

[7] = A CellTox Green Cytotoxicity Assay to monitor cytotoxicity in HepG2 cells - 16 hour (AID 1224876); further: nearly all actives have a fitted effect of over 45% in size
Outline: (§3)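 Using 1536-well format, dye-containing HepG2 suspension was seeded, allowed 5 h at 37 C/5% CO2, dosed by pintool with compounds, positive and negative controls, and imaged for fluorescence across 40 h.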

[8] = qHTS RealTime-Glo MT Cell Viability Assay in HepG2 cells - 32 hour (AID 1224877); further: nearly all actives have a fitted effect of over 55% in size
Outline: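 Luminescence read-out: viable HepG2 cells reduce a prosubstrate to a NanoLuc substrate, giving a signal proportional to live cell number. Reads taken at 0, 8, 16, 24, 32 and 40 h of compound exposure at 37 C.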

[9] = A CellTox Green Cytotoxicity Assay to monitor cytotoxicity in HepG2 cells - 24 hour (AID 1224878); further: nearly all actives have a fitted effect of over 45% in size
Outline: as §3

[10] = A CellTox Green Cytotoxicity Assay to monitor cytotoxicity in HepG2 cells - 40 hour (AID 1224879); further: nearly all actives have a fitted effect of over 40% in size
Outline: as §3
On the % scale 0 is the no-effect control and ±100 the full control effect.

CC(C)NCC(O)COc1cccc2[nH]ccc12 (stereo not given)
inactive: outcome [1] | Potency [2] | Potency [3] | outcome [4] | max response [5] -0.192% | outcome [6] | outcome [7] | outcome [8] | outcome [9] | Potency [10]

COc1cc(N)ccc1C
inactive: outcome [1] | Potency [2] | Potency [3] | outcome [4] | max response [5] 8.05% | outcome [6] | outcome [7] | outcome [8] | outcome [9] | Potency [10]

CC(C)c1ccc2cc(C(C)C)ccc2c1
inactive: outcome [1] | Potency [2] | Potency [3] | outcome [4] | max response [5] 11.1% | outcome [6] | outcome [7] | outcome [8] | outcome [9] | Potency [10]

Cc1ccc2c(c1)OCC(=O)CO2
inactive: outcome [1] | Potency [2] | Potency [3] | outcome [4] | max response [5] -8.18% | outcome [6] | outcome [7] | outcome [8] | outcome [9] | Potency [10]

COc1cc(NS(=O)(=O)c2ccc(N)cc2)nc(OC)n1
inactive: outcome [1] | Potency [2] | Potency [3] | outcome [4] | max response [5] 5.69% | outcome [6] | outcome [7] | outcome [8] | outcome [9] | Potency [10]

O=C(OCC(COC(=O)c1cccnc1)(COC(=O)c1cccnc1)COC(=O)c1cccnc1)c1cccnc1
inactive: outcome [1] | Potency [2] | Potency [3] | outcome [4] | max response [5] 10.7% | outcome [6] | outcome [7] | outcome [8] | outcome [9] | Potency [10]

C=C(C)C(=O)OCCOP(=O)(O)OCCOC(=O)C(=C)C
inactive: outcome [1] | Potency [2] | Potency [3] | outcome [4] | max response [5] -2.48% | outcome [6] | outcome [7] | outcome [8] | outcome [9] | Potency [10]

COCCOCCOCCOCCO
inactive: outcome [1] | Potency [2] | Potency [3] | outcome [4] | max response [5] 4.56% | outcome [6] | outcome [7] | outcome [8] | outcome [9] | Potency [10]

CCCOC(OCCC)OCCC
inactive: outcome [1] | Potency [2] | Potency [3] | outcome [4] | max response [5] 6.14% | outcome [6] | outcome [7] | outcome [8] | outcome [9] | Potency [10]

COP(=O)(OC)OC(c1ccc(Cl)cc1)P(=O)(OC)OC (stereo not given)
inactive: outcome [1] | Potency [2] | Potency [3] | outcome [4] | max response [5] 4.98% | outcome [6] | outcome [7] | outcome [8] | outcome [9] | Potency [10]

CC(C)N(c1ccccc1)C(C)C
inactive: outcome [1] | Potency [2] | Potency [3] | outcome [4] | max response [5] 4.56% | outcome [6] | outcome [7] | outcome [8] | outcome [9] | Potency [10]

On1nnc2ccccc21
inactive: outcome [1] | Potency [2] | Potency [3] | outcome [4] | max response [5] -15.2% | outcome [6] | outcome [7] | outcome [8] | outcome [9] | Potency [10]

CC(C)CCCCOC(=O)c1ccccc1C(=O)OCCCCC(C)C
inactive: outcome [1] | Potency [2] | Potency [3] | outcome [4] | max response [5] -1.41% | outcome [6] | outcome [7] | outcome [8] | outcome [9] | Potency [10]

Cc1cc(Cl)c(C)cc1Cl
inactive: outcome [1] | Potency [2] | Potency [3] | outcome [4] | max response [5] 6.26% | outcome [6] | outcome [7] | outcome [8] | outcome [9] | Potency [10]

CCC(C)(CCC(C)C)C(=O)O (stereo not given)
inactive: outcome [1] | Potency [2] | Potency [3] | outcome [4] | max response [5] 2.99% | outcome [6] | outcome [7] | outcome [8] | outcome [9] | Potency [10]

O=C(NCCN1CCOCC1)c1ccc(Cl)cc1
inactive: outcome [1] | Potency [2] | Potency [3] | outcome [4] | max response [5] 5.6% | outcome [6] | outcome [7] | outcome [8] | outcome [9] | Potency [10]

c1ccc2nccnc2c1
inactive: outcome [1] | Potency [2] | Potency [3] | outcome [4] | max response [5] 5.36% | outcome [6] | outcome [7] | outcome [8] | outcome [9] | Potency [10]

COc1ccc(-c2cc(=O)c3c(O)cc(O[C@@H]4O[C@H](CO[C@@H]5O[C@@H](C)[C@H](O)[C@@H](O)[C@H]5O)[C@@H](O)[C@H](O)[C@H]4O)cc3o2)cc1O
inactive: outcome [1] | Potency [2] | Potency [3] | outcome [4] | max response [5] 1.76% | outcome [6] | outcome [7] | outcome [8] | outcome [9] | Potency [10]

O=C(O)c1ccc(Cl)cc1Cl
inactive: outcome [1] | Potency [2] | Potency [3] | outcome [4] | max response [5] 7.46% | outcome [6] | outcome [7] | outcome [8] | outcome [9] | Potency [10]

O=S(=O)(O)CCN1CCN(CCO)CC1
inactive: outcome [1] | Potency [2] | Potency [3] | outcome [4] | max response [5] -3.48% | outcome [6] | outcome [7] | outcome [8] | outcome [9] | Potency [10]

Cc1ccc(S(=O)(=O)O)c(C)c1
inactive: outcome [1] | Potency [2] | Potency [3] | outcome [4] | max response [5] 3.15% | outcome [6] | outcome [7] | outcome [8] | outcome [9] | Potency [10]

Cc1cccc(C)c1NC(=O)c1ccccc1C(=O)O
inactive: outcome [1] | Potency [2] | Potency [3] | outcome [4] | max response [5] 2.81% | outcome [6] | outcome [7] | outcome [8] | outcome [9] | Potency [10]
